This is an account of results in PubChem BioAssay AID463173 (ICCB-Longwood Screening Facility, Harvard Medical School, 2010).

Out of some 52,000 compounds screened, about 4,300 (8.3%) were called active. Shown is part of a subset that was picked to be rich in actives. A number with no mark means an inactive call. No stated cut-off is given here; in the data, active means survival mostly below about 52% (no sharp cut-off); inactive means mostly above about 56%.

In the experiment the test system is DeltatarO mutant. The experiment is described as follows: growth inhibition of S. aureus wild type versus tarO mutant, primary screen, teichoic acid synthesis inhibitors, RN4220, OD600 (AID 463173). Conditions: OD600, 18 h, hits give low values, screened at 18.75 µg/mL (by protocol).
Take `Cc1nc2nc(SCC(=O)NC3CCC(C)CC3)nn2c(C)c1Cc1ccccc1Cl` (stereo not given): the survival was 83%. For `COc1cc(CN(C(=O)COc2ccc(F)cc2)c2ccccn2)cc(OC)c1OC` the value was 81%; for `Cn1nc(C(=O)N2CCN(c3ccccc3)CC2)c2c1-c1ccccc1S(=O)(=O)C2`, 51%; for `CCC1SC(=S)N(CC(=O)O)C1=O` (stereo not given), 100%. For `O=C(Nc1ccccc1C(=O)OCc1cc(=O)n2ccsc2n1)c1ccccc1Cl` the value was 60%; for `CCN(C(=O)c1cc2c(s1)-c1ccccc1OC2)c1cc(Cl)ccc1OC`, 15% (active); for `O=C(CSc1cn(CC(=O)N2CCCCC2)c2ccccc12)NCc1ccccc1Cl`, 74%. Then `Oc1ccc(/C=C/c2nc(-c3ccccc3O)n(-c3ccccc3)n2)c(O)c1`, with -3% (active); and `CC(=O)N(Cc1ccccc1)Cc1cc2cc(C)ccc2n2nnnc12`, with 77%. Consider `Cc1ccccc1-c1nc2scc(CCNC(=O)C(=O)Nc3ccc(F)cc3F)n2n1`, for which the survival is -2% (active). Then `CCOC(=O)CNc1c(-c2ccc(OC)cc2)nc2ccc(Cl)cn12`, with 58%; and `CC(C)(C)c1ccc(OCCSc2nc(-c3cccs3)nc3cc(=O)[nH]n23)cc1`, with 78%; and `COC(=O)c1ccccc1NC(=O)c1ccc2nc(CCc3ccccc3)oc2c1`, with 131%.

Turning to `Cc1ccnc(NS(=O)(=O)c2ccc(NC(=O)c3cc(=O)c4ccc(C)c(C)c4o3)cc2)n1`, the survival is 78%. For `COc1cc(OC)c(NC(=O)c2ccc(-n3cnc4cccnc43)cc2)cc1Cl` the value was 52% (active). `CCc1ccc(-c2nc3ccc(Br)cc3c(C(=O)O)c2C)s1`: the survival is 39% (active). For `Cc1cc(C)nc(SCC(=O)Oc2ccc3oc(=O)cc(C)c3c2)n1` the value was 95%; for `COC(=O)CN1C(=O)CSc2ccc(S(=O)(=O)Nc3ccc(Cl)cc3C)cc21`, 124%. Take `Cc1ccc(Cl)cc1N1CCN(C(=O)c2nn(C)c3c2CS(=O)(=O)c2ccccc2-3)CC1`: the survival is 58% (active). As for `CC(=O)c1cccc(NC(=O)CCc2c(C)nc3c(-c4ccc(F)cc4)c(C)nn3c2C)c1`, the survival is 76%. With `COc1cccc(NC(=O)CSc2nc3ccc(NC(=O)c4ccco4)cc3s2)c1`, the survival was 77%. As to `CCOc1ccccc1NC(=O)NC1(C(=O)NCc2ccco2)CCCCC1`, the survival is 84%. Then `FC(F)(F)c1cccc(C(c2nnnn2Cc2ccccc2)N(Cc2ccco2)CC2CCCO2)c1` (stereo not given), with 105%. Then `Cc1cccc(NC(=O)CCCCCn2c(=O)[nH]c3ccsc3c2=O)c1`, with 33% (active); and `COc1ccc(CN2CCN(Cc3cc(=O)oc4cc(C)ccc34)CC2)c(OC)c1OC`, with 101%. Then `Cc1ccc(-n2c(=O)c3c(c4cc(C)ccc4n3C)n(Cc3ccc(F)cc3)c2=O)cc1`, with 116%; and `O=C(Cc1ccccc1)NC1CCN(S(=O)(=O)c2cccc(F)c2)CC1`, with 80%. With `CCCOc1ccc(CNC(=O)c2cc3oc4ccccc4c3n2C)cc1`, the survival was 73%. Then `CSc1ccc(CNC(=O)CCn2c(=O)c3cccn3c3ccc(F)cc32)cc1`, with 59%. With `CC(C)(C)C(=O)Nc1cccc(C(=O)OCc2cc(=O)n3nc(C4CCCCC4)sc3n2)c1`, the survival was 124%. Then `O=C(O)CCc1ccc(-c2ccccc2)n1-c1cccc(Br)c1`, with 65%; and `COc1ccccc1-c1noc(-c2ccc(NCc3cccnc3)c([N+](=O)[O-])c2)n1`, with 47%. Take `COc1ccc(C2C(C(=O)Nc3ccc(C)cc3C)=C(C)Nc3nc(SCc4cccc(C)c4)nn32)c(OC)c1` (stereo not given): the survival is 164%. For `O=[N+]([O-])c1cc(-c2nc(-c3ccccc3)no2)ccc1NCc1cccnc1` the value was 47% (active). Then `CC1=C(C(=O)Nc2ccccc2Br)C2(CCC(C)CC2)OC1=O` (stereo not given), with 83%; and `Cc1cccc(Cc2c(C)nc3c(-c4ccccc4)c(C)[nH]n3c2=O)c1`, with 16% (active). Then `O=C(COC(=O)c1cc(-c2cccs2)nc2ccccc12)c1ccccc1`, with 45%; and `COc1ccc2nc(NC(=O)c3cc(=O)c4cc(C)c(C)cc4o3)sc2c1`, with 58%. On to `CC(C)CCSc1nc2c(c(=O)n(C)c(=O)n2C)n1Cc1ccccc1Cl`, for which the survival is 34% (active). Then `COc1ccccc1NC(=O)CSc1oc(-c2cccs2)nc1S(=O)(=O)c1ccc(Br)cc1`, with 68%.

In the case of `Cc1cc(C)c(S(=O)(=O)Nc2cc(-c3cn4ccccc4n3)ccc2C)cc1C`, the survival is 56%.

On to `COc1ccccc1NC(=O)c1c(NC(=O)c2ccccc2Cl)sc2c1CCC2`, for which the survival is 78%. For `CCC(C(=O)Nc1cc(OC)ccc1OC)n1nc(-c2ccccc2)c2c(c1=O)CCCC2` (stereo not given) the value was 35% (active); for `Cc1ccc2c(CN3CCN(C(=O)c4ccc(Br)cc4)CC3)cc(=O)oc2c1`, 51%; for `COc1ccc(CC(=O)Nc2ccc(-c3nc4ccccc4s3)cc2Cl)cc1`, 69%. Then `Cc1cc(Sc2ccc(Cl)cc2)nc2ccccc12`, with 45%. Then `COc1ccc2oc(=O)cc(CN3CCN(Cc4ccccc4)CC3)c2c1`, with 83%; and `COc1cccc(-c2cc(C(F)(F)F)n3nc(-c4ccc(C)cc4)cc3n2)c1`, with 142%.

With `Cc1cc(C)cc(NS(=O)(=O)c2ccc3[nH]cc(C(=O)N4CCCCC4)c(=O)c3c2)c1`, the survival is 83%. Consider `COc1ccc(OC)c(NC(=O)c2ccc3c(c2)c(C)c(C)n3Cc2ccc(F)cc2)c1`, for which the survival is 122%. For `Cc1ccc(-c2nc3ccccn3c2Nc2ccccc2C)s1` the value was 21% (active); for `COc1ccc(Cn2c(C(=O)O)c(CNCCc3cc(OC)ccc3OC)c3ccc(C)cc32)cc1`, 85%. Turning to `Cc1c(C(=O)Nc2cc(F)ccc2F)sc2nc(-c3ccc(F)cc3)cn12`, the survival is 107%. Then `CCC(=O)N1CCc2cc(S(=O)(=O)Nc3cc(C)ccc3OC)ccc21`, with 84%; and `Cc1ccc(O)c(NC(=O)c2cc(-c3ccccc3O)no2)c1`, with 80%. Then `COc1ccc(OC)c(NC(=O)C2CCN(S(=O)(=O)c3ccc4c(c3)CCCC(=O)N4)CC2)c1`, with 88%; and `Cc1cc(C)cc(NC(=O)C2CCCN2S(=O)(=O)c2ccc3c(c2)CCCC(=O)N3)c1` (stereo not given), with 83%. For the compound `CCCCC(CC)CNC(=O)C1CCC(CNS(=O)(=O)c2cccc3nsnc23)CC1` (stereo not given), the survival was 65%.

On to `CCN(c1ccc(Cl)cc1)S(=O)(=O)c1nnc(NC(=O)c2ccco2)s1`, for which the survival is 67%.

Turning to `CC(C)CCOc1ccc(Cn2c(=O)oc3ccccc32)cc1`, the survival was 127%. For `CCC(=O)Nc1ccc2nc3c(=O)n(C)c(=O)n(C)c3nc2c1` the value was 66%. For `O=C(NC1CC(=O)N(c2ccccc2)C1)c1ccc(Br)o1` (stereo not given) the value was 87%; for `CCOC(=O)N1CCN(Cc2nc3cc([N+](=O)[O-])ccc3n2C(C)C)CC1`, 92%. Then `Nc1nonc1-c1nc2ccccc2n1CC(=O)Nc1cccc(Cl)c1Cl`, with 66%; and `Cc1cccc(C2NC(=O)c3c(sc4c3CCN(C)C4)N2)c1O` (stereo not given), with 125%.

For `CCN(CC)C(=O)c1sc2c(c1C)c(=O)n(-c1ccc(Cl)c(Cl)c1)c(=O)n2Cc1ccccc1C#N`, the survival was 83%.

In the case of `COc1ccccc1NC(=O)c1c(C)cc(C)nc1SCC(=O)c1ccc(Cl)cc1`, the survival is 93%. Consider `COc1ccc(-c2noc(CCC(=O)Nc3cccc(C)c3C)n2)cc1OC`, for which the survival was 69%. Take `CCc1ccc(OCC2c3cc(OC)c(OC)cc3CCN2C(=O)Cc2ccc(OC)c(OC)c2)cc1` (stereo not given): the survival was 76%.

Take `CN(C(=O)c1c[nH]c2ccc(S(=O)(=O)Nc3cccc(C(F)(F)F)c3)cc2c1=O)C1CCCCC1`: the survival is 72%. Then `COc1ccc(CCNc2nc(-c3ccc(C)cc3)cc(C(F)F)n2)cc1OC`, with 87%; and `Cc1ccc(Cn2c(SCC(=O)NCc3ccccc3)nc3ccsc3c2=O)cc1`, with 92%; and `COCCCNC(=O)CSC1=Nc2ccccc2C2=NC(CCC(=O)NCc3ccccc3OC)C(=O)N12` (stereo not given), with 78%. For `Cc1ccccc1N(C)S(=O)(=O)c1nnc(NC(=O)c2ccccc2F)s1` the value was 27% (active).

Take `O=C(Cn1c(=O)nc(-c2ccccc2)c2cc(Cl)ccc21)N1CCN(c2ccc(F)cc2)CC1`: the survival was 99%. Then `Cc1cc(C)cc(-n2c(C)cc(C(=O)C(=O)Nc3ccccc3F)c2C)c1`, with 99%; and `COc1ccc(Cl)cc1NC(=O)Cn1cnc2sc(C)c(S(=O)(=O)N3CCN(c4ccccc4OC)CC3)c2c1=O`, with 79%. As for `O=C(NCC(c1cccnc1)N1CCc2ccccc21)c1cccc(F)c1` (stereo not given), the survival was 44% (active). As for `Cc1ccc(CNC(=O)c2sc3nc4n(c(=O)c3c2C)CCCC4)cc1`, the survival was 80%. Then `CCN(CC)c1cc(C)nc2nc(-c3ccc(C)cc3)nn12`, with 43% (active); and `Cc1ccc(C)c(Nc2nn3c(=O)c4cc5c(cc4nc3s2)OCO5)c1`, with 37% (active); and `Cc1ccn2c(Nc3ccccc3)c(-c3c[nH]c4ccccc34)nc2c1`, with 86%. Then `COc1ccc(C(=O)CN2CCC(N3CCCCC3)CC2)cc1`, with 92%. Then `Cc1cc(C)n(C(=O)CNC(=O)Cc2ccccc2)n1`, with 89%.

Take `CC(=O)N1CCc2c(sc3c2c(=O)n(-c2ccc(F)cc2)c(=O)n3Cc2ccc(C#N)cc2)C1`: the survival is 107%. As to `Cc1ccc(NCc2nnc(SCc3cc(C)ccc3C)o2)c(C)c1`, the survival is 91%. Then `COc1ccccc1N1CCN(C(=O)CSc2nc3ccccc3nc2Cc2ccc(F)cc2)CC1`, with 95%; and `CCOC(=O)c1cnc(SCC(=O)OC)nc1N`, with 95%; and `Cc1ccccc1NC(=O)Nc1nnc(N(C)Cc2ccccc2)s1`, with 85%. For `Fc1ccc(-c2ccc(CNCCSc3nnnn3-c3ccccc3)o2)cc1Cl` the value was 39% (active).
